# Results taken from PubChem BioAssay AID602122 (National Center for Advancing Translational Sciences (NCATS), 2011).
# The source made the active and inactive calls.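 How the source made its calls: active means translocation seen by eye under the microscope after immunostaining of patient fibroblasts; inconclusive means translocation result judged unclear; inactive means no translocation seen.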
# Target: Lysosomal alpha-glucosidase (Homo sapiens) (UniProt P10253)
# Experiment: qHTS for Activators of Human alpha-Glucosidase as a Potential Chaperone Treatment of Pompe Disease: Fibroblast Translocation
# Settings: Pompe patient fibroblasts, GAA immunostaining lysosomal translocation, 6 d
# Excerpt: Alpha-glucosidase is responsible for hydrolysis of terminal, non-reducing 1,4-linked alpha-D-glucose residues with release of alpha-D-glucose. It is a lysosomal hydrolase that is required for the degradation of a small percentage (1-3%) of cellular glycogen in human. Deficiency of this enzyme results in glycogen-storage disease type II (GSDII), also referred to as Pompe disease, an autosomal recessive disorder. Structurally normal glycogen is accumulated in lysosomes and cytoplasm in affected patients, primarily in muscle tissues. Excessive glycogen storage within lysosomes may interrupt normal functioning of other organelles and leads to cellular injury. In turn, this leads to enlargement and dysfunction of the entire organ involved (eg, cardiomyopathy and muscle weakness). It has reported that the improper folding and trafficking of alpha-glucosidase resulting from the genetic mutations may account for a significant number of Pompe patients. […] We optimized this alpha-glucosidase assay in 1536-well plate format for identifying the novel small molecule inhibitors with the structures other than the sugar analogs in order to develop the new pharmacological chaperones. Validated hits were tested in this fibroblast translocation assay that measures fluorescence through immunostaining Pompe patient derived fibroblasts. NIH Chemical Genomics Center [NCGC] […]
row,SMILES,outcome
1,CCCN1CNc2c(c(=O)[nH]c(=S)n2Cc2ccc(OC)c(OC)c2)C1,active; yes
